Consider ten compounds from PubChem BioAssay (EPA / NIEHS).

Where “and” joins values, the source holds several entries; their conditions need not be identical. Equal entries are not always repeated. Calls of active or inactive are those of the source. Rule for the calls, unless noted: active = hit-call score of the fitted dose curve at least 0.9, where 1 is the maximum; inactive = score below 0.9.

System in the first assay: not listed separately
The assay is described as follows: CCTE_Shafer_MEA_dev_inter_network_spike_interval_mean: CCTE's Neural Network Formation Assay for Mean Inter-network Spike Interval, Shafer Lab (AID 2284047).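 For AC50: potency for a decrease in mean inter-network spike interval below DMSO.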 Summed up:
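Primary rat cortical neurons on 16-electrode MEA wells, exposed from plating day 0 through DIV 12, compound renewed at DIV 5 and 9 media changes. Mean interval between network-spike peaks recorded DIV 5, 7, 9, 12; collapsed as trapezoidal AUC, fitted downward versus DMSO.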
With `C[C@]12CC[C@@H]3c4ccc(O)cc4CC[C@H]3[C@@H]1CC[C@@H]2O`, the result was inactive.
Take `N[C@@H](CCC(=O)O)C(=O)O`: the outcome was inactive.
As for `N#CCCNCCC#N`, the compound was classed as inactive.
The same measure, in the same setting: the same measure for `CCCCC(CC)COC(=O)COc1ccc(Cl)cc1C` (stereo not given): “inactive”.
Broadly, the AC50 is the midpoint of the concentration-response curve, whichever way the signal moves. As for `CC/C(=C(\c1ccccc1)c1ccc(OCCN(C)C)cc1)c1ccccc1`, the AC50 is 57.8 nM (active).
Regarding `CC(C)Cc1ccc(C(C)C(=O)O)cc1` (stereo not given), the result was inactive.

System in another assay: not listed separately
As to the kind of experiment: CCTE_Shafer_MEA_dev_network_spike_number: CCTE's Neural Network Formation Assay for Number of Network Spikes, Shafer Lab (AID 2284048).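 For AC50: fit as a loss of signal meaning fewer network spikes than DMSO.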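 Note: synchronized bursts across electrodes counted on days 5 7 9 12 and integrated as AUC.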 Summed up: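 Primary rat cortical neurons on PEI/laminin 48-well MEA plates, dosed from plating day 0 for 12 days, renewed at DIV 5 and 9. Network spike counts recorded DIV 5, 7, 9, 12, collapsed as trapezoidal AUC; DMSO baseline.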
As to `C[C@]12CC[C@@H]3c4ccc(O)cc4CC[C@H]3[C@@H]1CC[C@@H]2O`, the result was inactive.
On to `N#CCCNCCC#N`, for which the result was inactive.
On to `CCCCC(CC)COC(=O)COc1ccc(Cl)cc1C` (stereo not given), for which the compound was called inactive.
With `CC/C(=C(\c1ccccc1)c1ccc(OCCN(C)C)cc1)c1ccccc1`, the AC50 was 1870 nM (active).
In the case of `CC(C)Cc1ccc(C(C)C(=O)O)cc1` (stereo not given), the compound was classed as inactive.

System in another assay: not listed separately
The assay is described as follows: CCTE_Shafer_MEA_dev_network_spike_peak: CCTE's Neural Network Formation Assay for Mean Number of Electrodes in Network Spike, Shafer Lab (AID 2284049).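 For AC50: fitted for loss of signal meaning fewer electrodes in network spikes than DMSO.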 Put shortly: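 Network-spike peak electrode count from recordings on days 5, 7, 9 and 12 was combined as trapezoidal area under the curve. Rat cortical cultures were treated continuously from plating, with compound renewed at each feed (DIV 5, 9); fits versus DMSO.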
Consider `C[C@]12CC[C@@H]3c4ccc(O)cc4CC[C@H]3[C@@H]1CC[C@@H]2O`, for which the compound was called inactive.
Same read-out and setting: the same measure for `N[C@@H](CCC(=O)O)C(=O)O`: “inactive”.
The same measure, in the same setting: the same measure for `N#CCCNCCC#N`: “inactive”.
As to `CCCCC(CC)COC(=O)COc1ccc(Cl)cc1C` (stereo not given), the outcome was inactive.
For the compound `CC/C(=C(\c1ccccc1)c1ccc(OCCN(C)C)cc1)c1ccccc1`, the AC50 was 209 nM (active).
The same measure, in the same setting: the same measure for `CC(C)Cc1ccc(C(C)C(=O)O)cc1` (stereo not given): 15000 nM (active).

A further assay relates to DIO2 (gene 1734). The assay is described as follows: CCTE_GLTED_hDIO2: CCTE's human Deiodinase 2 (DIO2) Inhibition Assay, Great Lakes Toxicology and Ecology Division (GLTED) Lab (AID 2284050; active = hit-call score of the fitted dose curve at least 0.9, where 1 is the maximum). Put shortly:
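Cell-free human DIO2 incubated 3 h with chemical; liberated iodide quantified by Sandell-Kolthoff absorbance. Triplicate plates; loss of signal fitted vs DMSO.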
Regarding `C=C(C)C(=O)OCCC(C)OC(=O)C(=C)C` (stereo not given), the AC50 was 49.6 µM (active).
On the same count and under the same terms, the same measure for `CCCCCCCCOC(=O)c1ccc(O)cc1`: 92.9 µM (active); for `O=C(c1ccc(OCCN2CCCCC2)cc1)c1c(-c2ccc(O)cc2)sc2cc(O)ccc12`: 99.1 µM (active).
Still for that read-out and setting: the same measure for `CCCCC/C=C\C=C\C(=O)OCC`: 44.2 µM (active); for `CC/C(=C(\c1ccccc1)c1ccc(OCCN(C)C)cc1)c1ccccc1`: 46.5 µM (active) and 46.3 µM (active).

System in the next assay: not listed separately
The assay is described as follows: CCTE_Shafer_MEA_dev_spike_duration_mean: CCTE's Neural Network Formation Assay for Mean Spike Duration, Shafer Lab (AID 2284051).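 For AC50: potency for a decrease in mean network spike duration versus DMSO.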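 Note: mean network spike duration pooled as area under curve over DIV 5 to 12 recordings.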 Summed up: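 Primary rat cortical neurons on 16-electrode MEA wells (PEI-coated, laminin in plating drop), exposed from plating through DIV 12 with compound renewed at DIV 5 and 9. Mean network-spike duration recorded DIV 5, 7, 9, 12; trapezoidal AUC across days, DMSO baseline.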
Take `C[C@]12CC[C@@H]3c4ccc(O)cc4CC[C@H]3[C@@H]1CC[C@@H]2O`: the result was inactive.
In the case of `N[C@@H](CCC(=O)O)C(=O)O`, the compound was called inactive.
Regarding `N#CCCNCCC#N`, the call was inactive.
On the same count and under the same terms, the same measure for `CCCCC(CC)COC(=O)COc1ccc(Cl)cc1C` (stereo not given): “inactive”.
As to `CC/C(=C(\c1ccccc1)c1ccc(OCCN(C)C)cc1)c1ccccc1`, the AC50 was 350 nM (active).
In the case of `CC(C)Cc1ccc(C(C)C(=O)O)cc1` (stereo not given), the call was inactive.

System in the next assay: not listed separately
As to the kind of experiment: CCTE_Shafer_MEA_dev_network_spike_duration_std: CCTE's Neural Network Formation Assay for Standard Deviation of Network Spike Duration, Shafer Lab (AID 2284052).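 Note: area under curve of spike duration SD across recording days 5 to 12; hits are decreases in network spike duration SD versus DMSO vehicle.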 Put shortly: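 Primary rat cortical neurons on PEI-coated 16-electrode MEA wells, exposed from plating day 0 through day 12 with compound renewed at DIV 5 and 9. Network spike duration SD recorded on days 5, 7, 9, 12, collapsed as trapezoidal AUC; loss-of-signal fit versus DMSO.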
As to `C[C@]12CC[C@@H]3c4ccc(O)cc4CC[C@H]3[C@@H]1CC[C@@H]2O`, the compound was called inactive.
On the same count and under the same terms, for `N[C@@H](CCC(=O)O)C(=O)O` the value was “inactive”; for `N#CCCNCCC#N`, “inactive”; for `CCCCC(CC)COC(=O)COc1ccc(Cl)cc1C` (stereo not given), “inactive”.
Turning to `CC/C(=C(\c1ccccc1)c1ccc(OCCN(C)C)cc1)c1ccccc1`, the AC50 is 273 nM (active).
On to `CC(C)Cc1ccc(C(C)C(=O)O)cc1` (stereo not given), for which the outcome was inactive.

System in another assay: not listed separately
The assay is described as follows: CCTE_Shafer_MEA_dev_per_network_spike_spike_number_mean: CCTE's Neural Network Formation Assay for Mean Number of Spikes in a Network Spike, Shafer Lab (AID 2284053).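 For AC50: fitted as decrease in spikes per network spike relative to DMSO.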 Put shortly:
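Primary rat cortical neurons on 48-well, 16-electrode MEA plates were exposed from plating to DIV 12, with dosing renewed on DIV 5 and 9. Spikes per network spike (0.05 s peak window) were recorded on DIV 5, 7, 9 and 12 and collapsed as trapezoidal AUC versus DMSO.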
Consider `C[C@]12CC[C@@H]3c4ccc(O)cc4CC[C@H]3[C@@H]1CC[C@@H]2O`, for which the compound was called inactive.
On the same count and under the same terms, the same measure for `N[C@@H](CCC(=O)O)C(=O)O`: “inactive”; for `N#CCCNCCC#N`: “inactive”; for `CCCCC(CC)COC(=O)COc1ccc(Cl)cc1C` (stereo not given): “inactive”.
For the compound `CC/C(=C(\c1ccccc1)c1ccc(OCCN(C)C)cc1)c1ccccc1`, the AC50 is 66.8 nM (active).
Turning to `CC(C)Cc1ccc(C(C)C(=O)O)cc1` (stereo not given), the compound was called inactive.
